BJeLR viability: BJeLR cell viability loss, primary screen, luminescence, CellTiterGlo ATP; actives 0.64% (n = 30,000); AID 2275, 2010; BJeLR fibroblasts viability, 48 h; HRASV12, hTERT and SV40 LT/ST transformed; viability loss activity score, % (test concentration not listed); in the data active = viability loss activity score above about 50%;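 also: higher score means fewer live cells and less ATP luminescence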
A1 inh: inducers of caspase activity in MEF A1-2A-BIM cells, primary screen, A1 inhibitor project, cell-based, CaspaseGlo luminescence. actives 0.51% (n = 21,000). caspase activation, % (test concentration not listed). caspase-Glo luminescence, 3 h; percent of clofoctol signal, DMSO as zero;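 active = most replicate scores above 10, or exactly half above 10 with mean activity above 10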;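 also: effector caspase 3 and 7 activity cleaving a DEVD luciferin substrate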
Numbers without * were called inactive; . = not tested or not shown. Sampled rows, rich in hits. Any-hit rate of the full collection: about 0.9%.

SMILES | BJeLR viability | A1 inh
O=C1C(c2c(O)[nH]c3ccccc23)=Nc2ccccc21 | 6 | -2
COc1ccc(CCNc2nc(SCC(=O)c3ccc(F)cc3)nc3ccccc23)cc1OC | -3 | 16*
Cc1[nH]c2ccccc2c1C(c1ccccc1)N1CCN(C)CC1 (configuration not stated) | 40 | 66*
FC(F)(F)c1[nH]nc(-c2ccccc2)c1C12CC3CC(CC(C3)C1)C2 | 5 | 11*
C=C1C(=O)O[C@@H]2[C@H]3O[C@]3(C)CCC=C(C)CC[C@@H]12 | 17 | 0
CC(=O)OC[C@]12[C@H](OC(C)=O)[C@H](OC(C)=O)[C@@H]3[C@@H](OC(C)=O)[C@@]14O[C@@]3(C)COC(=O)c1ncccc1CC[C@H](C)C(=O)O[C@@H]([C@H](O)[C@@H]2OC(=O)c1ccccc1)[C@]4(C)O | 51* | 2
C[C@@H]1O[C@@H](O[C@H]2[C@H](O)[C@@H](O)[C@H](OC[C@H]3O[C@@H](OC(=O)[C@]45CCC(C)(C)CC4C4=CCC6[C@@]7(C)CC[C@H](O)C(C)(C)C7CC[C@@]6(C)[C@]4(C)CC5)[C@H](O)[C@@H](O)[C@@H]3O)O[C@@H]2CO)[C@H](O)[C@H](O)[C@H]1O (some centres not stated) | 125* | 1
CCc1ccc2c(c1)=C(c1[nH]c(=S)[nH]c1O)C(=O)N=2 | -4 | 0
CCOC(=O)c1c(C)nsc1Nc1cc(C)ccc1C | 2 | 0
CC(O)(C(=O)Nc1ccc(S(=O)(=O)c2ccccc2)cc1)C(F)(F)F (configuration not stated) | 7 | 0
Cc1c(C(=O)Nc2ccccc2Br)oc2ccc(S(=O)(=O)N3CCCC3)cc12 | -1 | 60*
O=C(Nc1ccc(Cl)c(C(F)(F)F)c1)C(=S)NCc1ccco1 | 0 | 0
CCCc1ccc(-c2c(C)sc(N)c2C#N)cc1 | 2 | 12*
C=CCNC1=C2C[C@@H](C)C[C@H](OC)[C@H](O)[C@@H](C)/C=C(\C)[C@H](OC(N)=O)[C@@H](OC)C=C/C=C(/C)C(=O)NC(=CC1=O)C2=O | 69* | 0
Cc1ccc(C2=NN(C(=O)c3ccc(Br)o3)C(c3ccc(C)cc3)C2)cc1 (configuration not stated) | -5 | -1
CC(C)(C)c1cc(C(=O)Oc2cncc(Cl)c2)cc(C(=O)Oc2cncc(Cl)c2)c1 | 2 | 3
COC(=O)c1sc(S(=O)(=O)N2CCN(c3ccccc3OC)CC2)c(C(=O)OC)c1C | 0 | -1
Nc1ncnc2c1cnn2-c1ccccc1 | 4 | -1
c1ccc(-c2nnc(SCC3COc4ccccc4O3)nc2-c2ccccc2)cc1 (configuration not stated) | 2 | 1
Cc1ccc(-c2nc(-c3ccccc3)no2)cc1 | 10 | -6
CC(=O)NC(C)c1ccccc1 (configuration not stated) | -3 | 0
CCOC(=O)c1cc(CC)sc1NC(=S)Nc1ccccc1C(F)(F)F | 1 | 2
O=C(O)c1c(CNC2CCCc3ccccc32)c2ccccc2n1Cc1ccc(F)cc1Cl (configuration not stated) | -3 | 0
Cc1cc(C)cc(NC(=O)c2cc3ccccc3o2)c1 | 4 | -4
C=C1C(=O)O[C@@H]2C3O[C@]3(C)CC/C=C(/C)CC[C@@H]12 (some centres not stated) | 7 | -1
SMILES | BJeLR viability | A1 inh
CC(C)CNC(=O)c1ccc(COc2ccc3ccccc3c2)o1 | 4 | -2
c1cc(-c2nc3ccccc3s2)nc(-c2nc3ccccc3s2)c1 | -2 | 0
COc1ccc(/C=C2/NC(=O)NC2=O)cc1 | -6 | 0
CC(=O)OC[C@]12[C@@H](OC(C)=O)C[C@@H]3[C@@H](OC(=O)c4ccccc4)[C@]1(OC3(C)C)[C@H](C)C[C@H](OC(=O)c1ccccc1)[C@@H]2OC(C)=O | -2 | -1
C=CCc1ccc(O[C@@H]2O[C@H](CO[C@@H]3O[C@@H](C)[C@H](O)[C@@H](O)[C@H]3O)[C@@H](O)[C@H](O)[C@H]2O)c(O)c1 | 1 | 1
O=C(CCCCCN1C(=O)c2cccc3cccc(c23)C1=O)NO | 114* | 0
CC1(C)CC(=O)C=C(Sc2nc3ccccc3o2)C1 | 76* | 2
COc1ccc(/C=C2\SC(=N)N(c3ccc(OC)cc3)C2=O)cc1 | -1 | 0
O=C1C[C@H](c2ccccc2)Oc2c(Cc3ccccc3O)c(O)cc(O)c21 | 10 | -1
COc1ccc(C(=O)Nc2ccc(-c3cn4ccccc4n3)cc2)cc1 | 8 | 31*
O=C(NCc1ccc(-c2cccs2)s1)NC(=O)c1ccccc1 | 1 | 0
CCOc1ccc(-c2c(C#N)c(N)nc(SCC(=O)c3ccc(Cl)cc3)c2C#N)cc1 | 4 | 16*
CCOC(=O)c1cc(-c2ccccc2)sc1NC(=O)CCN1CCN(CC)CC1 | 51* | 12*
CCOC(=O)CN1C(=O)C2(C(C#N)=C(N)Oc3n[nH]c(C)c32)c2ccccc21 (configuration not stated) | 4 | 0
